Our source for the growth values is PubChem BioAssay (NCI).

Among the test systems are SK-MEL-2 melanoma; EKVX NSCLC; SN12C renal; UO-31 renal; TK-10 renal; ACHN renal; A498 renal; CCRF-CEM leukemia; MOLT-4 leukemia; SR leukemia; RPMI-8226 leukemia; OVCAR-8 ovarian; OVCAR-5 ovarian; OVCAR-4 ovarian; SK-OV-3 ovarian; IGROV1 ovarian; HS 578T breast; NCI/ADR-RES ovarian; OVCAR-3 ovarian.
Holding throughout (assay): NCI-60 one-dose screen, 48 h (100 = growth as untreated, 0 = no growth, -100 = all killed)
What all share (conditions): 10 µM unless noted

SMILES strings stand for the structures. This is part of a sample that, as a whole, favours compounds with a hit. Of some 83,000 tested, about 20% had one in any assay.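 For each line, cells grew in 96-well plates with the test compound present at a single concentration for 48 hours.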 Values without a mark were called inactive. Activity calls are given as the source filed them. Rule for the calls: active = growth percent below 10; inactive = the rest.

For the compound `C[N+](C)(C)CCOC(OCC[N+](C)(C)C)(c1ccccc1)c1ccccc1`, the growth in the experiment with SK-MEL-2 melanoma is 99.4%; in the experiment with EKVX NSCLC it was 111%; in the experiment on SN12C renal, 99.9%; in the experiment on UO-31 renal, 89.1%; in the experiment on TK-10 renal it was 109%; with ACHN renal, 97.6%. Moreover, the growth with A498 renal is 113%; in the experiment on CCRF-CEM leukemia, 105%; with MOLT-4 leukemia, 102%; in the experiment on SR leukemia it was 89.5%; in the experiment with RPMI-8226 leukemia, 106%; with OVCAR-8 ovarian it was 105%. Besides, the growth was 104% in the experiment with OVCAR-5 ovarian; 107% in the experiment on OVCAR-4 ovarian; 103% with SK-OV-3 ovarian; 124% in the experiment on IGROV1 ovarian; 115% in the experiment on HS 578T breast; 97.9% in the experiment on NCI/ADR-RES ovarian.

Regarding `O=C(Oc1ccc[nH]c1=O)c1cc([N+](=O)[O-])cc([N+](=O)[O-])c1`, the growth in the experiment with SK-MEL-2 melanoma was -11.5% (active); with EKVX NSCLC it was 112%; in the experiment on SN12C renal, 107%; with UO-31 renal, 96.7%; in the experiment on TK-10 renal, 90.3%; in the experiment with ACHN renal, 107%. Moreover, the growth in the experiment with A498 renal was 108%; with MOLT-4 leukemia it was 135%; with SR leukemia, 136%; in the experiment with OVCAR-8 ovarian, 93.6%; with OVCAR-5 ovarian, 106%; in the experiment on OVCAR-4 ovarian, 110%. The growth in the experiment with SK-OV-3 ovarian is 116%; in the experiment with IGROV1 ovarian, 162%; in the experiment on OVCAR-3 ovarian it was 113%; in the experiment on HS 578T breast, 124%; with NCI/ADR-RES ovarian, 114%.

Regarding `Cc1nc(Nc2ccc(NC(=S)Nc3ccccc3)cc2)nc2nc(SCc3ccccc3)[nH]c(=O)c12`, the growth with SK-MEL-2 melanoma was 110%; with EKVX NSCLC it was 99.2%; with SN12C renal, 93.6%; with UO-31 renal, 86%; in the experiment on TK-10 renal, 199%; in the experiment with ACHN renal, 107%. Further, the growth is 102% in the experiment on A498 renal; 92.3% with CCRF-CEM leukemia; 87.4% in the experiment with MOLT-4 leukemia; 61.8% with SR leukemia; 67% with RPMI-8226 leukemia; 82.4% with OVCAR-8 ovarian. The growth in the experiment with OVCAR-5 ovarian is 102%; with OVCAR-4 ovarian, 106%; with SK-OV-3 ovarian, 109%; in the experiment on IGROV1 ovarian it was 65.7%; with OVCAR-3 ovarian it was 112%; in the experiment on HS 578T breast it was 105%. Also, the growth in the experiment with NCI/ADR-RES ovarian is 110%.

As for `NS(=O)(=O)c1cn(-c2ncnc3nc[nH]c23)ccc1=O`, the growth was 95.4% in the experiment with SK-MEL-2 melanoma; 97.8% in the experiment on EKVX NSCLC; 92.4% with SN12C renal; 78.2% in the experiment with UO-31 renal; 94.5% in the experiment with TK-10 renal; 99.2% in the experiment with ACHN renal. For the same compound, the growth in the experiment with A498 renal was 89.1%; with CCRF-CEM leukemia, 94.1%; in the experiment on MOLT-4 leukemia, 99.5%; with SR leukemia, 132%; in the experiment with RPMI-8226 leukemia, 74.7%; in the experiment on OVCAR-8 ovarian it was 107%. Moreover, the growth is 93.1% in the experiment on OVCAR-5 ovarian; 95.1% in the experiment with OVCAR-4 ovarian; 82.2% in the experiment on SK-OV-3 ovarian; 97.2% in the experiment on IGROV1 ovarian; 103% with OVCAR-3 ovarian; 102% in the experiment on HS 578T breast. In the experiment on NCI/ADR-RES ovarian, the growth was 105%.

Regarding `NC(=O)c1c(NC(=O)c2ccc(C(F)(F)F)cc2Cl)sc2c1CCC(=O)C2`, the growth was -11.1% (active) in the experiment with SK-MEL-2 melanoma; -9.99% (active) in the experiment with EKVX NSCLC; -5.19% (active) in the experiment with SN12C renal; -100% (active) in the experiment with UO-31 renal; 6.29% (active) in the experiment on TK-10 renal; -91.1% (active) in the experiment on ACHN renal. Also, the growth in the experiment on A498 renal was 61.9%; in the experiment with CCRF-CEM leukemia it was -1.78% (active); in the experiment on RPMI-8226 leukemia it was -22.7% (active); in the experiment with OVCAR-5 ovarian it was -41.9% (active); with OVCAR-4 ovarian, -74.7% (active); in the experiment with SK-OV-3 ovarian, -6.73% (active). Moreover, the growth in the experiment with IGROV1 ovarian was -39.2% (active); in the experiment with OVCAR-3 ovarian it was -57.4% (active); in the experiment with HS 578T breast, -7.87% (active); with NCI/ADR-RES ovarian it was -13.9% (active).

Regarding `O=[N+]([O-])c1ccc(-c2cc3c(Nc4ccc(OCc5cccc(Cl)c5)c(Cl)c4)ncnc3s2)cc1`, the growth in the experiment with SK-MEL-2 melanoma is 79.4%; with EKVX NSCLC, 68.4%; with SN12C renal, 85.1%; in the experiment with UO-31 renal, 59.9%; in the experiment on TK-10 renal it was 70.1%; with ACHN renal it was 63.3%. For the same compound, the growth is 72.3% in the experiment with A498 renal; 52.2% with CCRF-CEM leukemia; 47.5% in the experiment on MOLT-4 leukemia; 48.9% with SR leukemia; 53.4% in the experiment on OVCAR-8 ovarian; 88.2% in the experiment with OVCAR-5 ovarian. In addition, the growth in the experiment with OVCAR-4 ovarian is 41.1%; in the experiment on SK-OV-3 ovarian, 58.5%; in the experiment on IGROV1 ovarian, 76.8%; with OVCAR-3 ovarian, 26.7%; in the experiment with HS 578T breast, 82.1%; with NCI/ADR-RES ovarian, 68.1%.

On to `C=C(C)[C@@H]1CC[C@]2(CN)CC[C@]3(C)[C@H](CC[C@@H]4[C@@]5(C)CCC(N)[C@@](C)(CO)[C@@H]5CC[C@]43C)[C@@H]12` (some centres not stated), for which the growth with SK-MEL-2 melanoma was -86.4% (active); in the experiment on EKVX NSCLC it was 21.3%; with SN12C renal, -69.3% (active); with UO-31 renal, 65.8%; in the experiment on TK-10 renal, -86.3% (active); with ACHN renal, -77.7% (active). Also, the growth in the experiment on A498 renal is 81.4%; in the experiment with CCRF-CEM leukemia, -44.8% (active); in the experiment on RPMI-8226 leukemia it was -51.8% (active); in the experiment on OVCAR-8 ovarian it was -72.9% (active); with OVCAR-5 ovarian, 48.5%; in the experiment on OVCAR-4 ovarian it was -4.67% (active). Besides, the growth in the experiment with SK-OV-3 ovarian was -80.5% (active); with IGROV1 ovarian, 67%; in the experiment on OVCAR-3 ovarian it was -75.9% (active); with HS 578T breast it was -37.1% (active); with NCI/ADR-RES ovarian it was 76.2%.

On to `Cc1nc(Nc2ccc(NC(=S)Nc3ccccc3)cc2)nc2nc(Nc3cccc(Cl)c3)[nH]c(=O)c12`, for which the growth was 88.8% with SK-MEL-2 melanoma; 119% with EKVX NSCLC; 97.4% in the experiment with SN12C renal; 96.4% in the experiment on UO-31 renal; 142% in the experiment with TK-10 renal; 96.7% in the experiment on ACHN renal. In addition, the growth in the experiment on A498 renal is 91.3%; in the experiment with CCRF-CEM leukemia, 81.2%; in the experiment with MOLT-4 leukemia it was 64.9%; in the experiment with SR leukemia it was 62.7%; in the experiment on RPMI-8226 leukemia it was 57.2%; in the experiment on OVCAR-8 ovarian, 97.2%. Further, the growth is 101% in the experiment on OVCAR-5 ovarian; 102% in the experiment on OVCAR-4 ovarian; 95.7% with SK-OV-3 ovarian; 139% in the experiment with OVCAR-3 ovarian; 67.1% in the experiment on HS 578T breast; 110% in the experiment with NCI/ADR-RES ovarian.
